The campaign covered roughly 310,000 compounds. About 1,300 (0.42%) were called active. Shown is part of a subset that was picked to be rich in actives. Values without a mark were called inactive. Cut-off read from the data, not from the text of the source: active = inhibition above about 50%; inactive = the rest.

The target of the test is Dual specificity tyrosine-phosphorylation-regulated kinase 1A (Rattus norvegicus) (UniProt Q63470). Description: inhibition of Dyrk1A kinase activity – biochemical, single point, plate reader, primary screen (AID 504441).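 Note: plate controls were vehicle with enzyme for no effect and no enzyme for full effect.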 The settings on record: ADP-Glo luminescence, NFATc1 peptide, at 12.5 µM, stronger effect = higher value.
`CCOC(=O)C1CCCN(C(=O)C2CCN(S(=O)(=O)c3ccc(Cl)c(C(F)(F)F)c3)CC2)C1` (stereo not given): the inhibition is -9.38%.
The result for `O=C(O)C(CCc1ccccn1)c1ccccc1` (stereo not given) reads 3.61%.
As for `O=C(NCc1ccco1)c1sc2cccc(F)c2c1Cl`, the inhibition is 1.99%.
With `O=[N+]([O-])c1cc(Br)c(O)c(/C=N/Nc2nc3ccccc3s2)c1` the figure was 32.7%.
As to `CNN/C(N=Cc1ccc([N+](=O)[O-])s1)=N\S(=O)(=O)c1cc(C)c(Cl)cc1SCc1ccccc1`, the inhibition was 1.25%.
For `O=S(=O)(Cc1ccc(Cl)cc1Cl)c1ccc(Cl)cc1`, the inhibition was -0.684%.
With `COc1ccc(Nc2ccc3ccccc3c2)cc1`, the inhibition is -0.0929%.
With `O=C(CC1SCCNC1=O)Nc1ccc(Cl)c(Cl)c1` (stereo not given) the figure was -4.03%.
The result for `C=CC(=O)Nc1ccc(Nc2ccnc(Nc3ccc(N4CCN(C)CC4)cc3)n2)cc1` reads 24.1%; that for `O=C1NCC(c2ccccc2)(c2ccccc2)C(=O)N1`, -4.54%.
The result for `COc1ccc(CCC(=O)Nc2ccc(Cl)c(S(=O)(=O)N3CCOCC3)c2)cc1OC` reads -1.66%; that for `O=c1nc(NO)ccn1C1CCCO1` (stereo not given), -3%; that for `CCN1C(=NCCc2cccnc2)N[C@@H](c2ccccc2)C(C(=O)OC)=C1C`, 53.7% (active).
Turning to `COc1ccc2oc(C)c(NC(C)=O)c2c1`, the inhibition was 1.53%.
With `COc1ccc2oc(N)c(C=O)c(=O)c2c1` the figure was 59.5% (active); with `CC(=O)Nc1cccc(Nc2nc(-c3cccs3)nc3ccccc23)c1`, 26.8%; with `CCOC(=O)COc1cc(O)c2c(=O)cc(-c3ccccc3)oc2c1`, -1.6%.
As to `CC(=O)Nc1cccc(-c2nc3ccccc3s2)c1C`, the inhibition was -0.865%.
With `O=[N+]([O-])c1ccc(NCCCN2CCOCC2)c(Cl)c1` the figure was 0.781%; with `COc1ccc(C(CNC(=O)c2cccc(S(=O)(=O)Nc3ccc(Br)cc3)c2)N(C)C)cc1` (stereo not given), -0.345%.
With `O=C(CC(O)(C(F)(F)F)C(F)(F)F)Nc1ccc(Cl)c(Cl)c1` the figure was 53.9% (active); with `CCCN(CC(=O)Nc1ccccc1C)C(=O)c1ccc(OCC(=O)N2CCOCC2)c(OCC)c1`, -7.61%; with `O=C(OC12CC3CC(CC(C3)C1)C2)c1ccc(NCc2cc(O)ccc2O)cc1`, 1.7%.
With `O=C1NC(=O)C(CCc2ccccc2)(c2ccccc2)N1` (stereo not given) the figure was -4.85%.
For the compound `CCc1cc2c(NC3CCCC3)ncnc2s1`, the inhibition was 53.2% (active).
The result for `NC(=O)C1CCN(C(=O)c2cc(S(=O)(=O)N3CCN(c4ccccc4)CC3)ccc2Cl)CC1` reads 8.45%; that for `Cc1c(NS(=O)(=O)c2cccc(C(=O)Nc3ccc(SC(F)F)cc3)c2)c(=O)n(-c2ccccc2)n1C`, -4%.
With `COc1ccc(CNCCCNCc2ccc(OC)c(OC)c2)cc1OC` the figure was -3.55%; with `Oc1ccc(-c2nc3ccccc3nc2-c2ccc(O)cc2O)c(O)c1`, 76.3% (active); with `CC(C)(C)OC(=O)N1CCC(C(=O)Nc2cccc(C(=O)NCCc3ccccc3)c2)CC1`, -16.9%.
The result for `Oc1[nH]c2ccccc2c1N=Nc1c(F)c(F)c(F)c(F)c1F` reads 4.41%; that for `C[C@H]1CN([C@@H](C)CO)C(=O)Cc2cc(NC(=O)Cc3ccccc3)ccc2O[C@H]1CN(C)S(=O)(=O)c1cccs1`, -0.989%.
Turning to `O=C1OCC2=C1C(c1ccc(Cl)cc1)c1cc3c(cc1O2)OCO3` (stereo not given), the inhibition was -1.45%.
As for `O=C(Nc1ccc(S(=O)(=O)N2CCOCC2)cc1)C1CCN(S(=O)(=O)c2ccc(Cl)cc2)CC1`, the inhibition was 7.12%.
With `CC/C(=C(/c1ccccc1)c1ccc(OCC[N+](C)(C)C)cc1)c1ccccc1` the figure was 7.18%.
Take `Cc1ccc(/C=C(\C#N)C(=O)Nc2cccc3ncccc23)o1`: the inhibition is 84.4% (active).
The result for `CC(C)c1ccc(C=NNc2ccc([N+](=O)[O-])cn2)cc1` reads -3.91%; that for `CCN(CC)S(=O)(=O)c1cccc(NC(=O)c2ccc(S(=O)(=O)N3CCCC3)cc2)c1`, 1.24%; that for `COc1cc(C2c3cc4c(cc3C(O)C3COC(=O)C23)OCO4)cc(OC)c1OC` (stereo not given), 0.167%.
The result for `O=C(Cc1ccc(S(=O)(=O)N2CCOCC2)s1)Nc1ccc(Br)c(C(F)(F)F)c1` reads 0.772%; that for `NC(CSC1(c2ccccc2)c2ccccc2-c2ccccc21)C(=O)O` (stereo not given), -0.913%.
The result for `Nc1nc(NCCCN2CCOCC2)nc(Nc2ccccc2)c1[N+](=O)[O-]` reads 67.2% (active).
For the compound `CN(O)C(=S)c1ccccc1`, the inhibition is -0.499%.
The result for `COc1ccc2oc(N)nc2c1` reads 7.05%; that for `CC1CCN(C2=NC(=O)/C(=C/c3ccc(O)cc3)S2)CC1`, 22.4%; that for `CC(C)(C)OC(=O)N(Cc1ccccc1)Cc1ccc(OCc2cccc(NC(=O)c3ccccc3)c2)cc1`, -3.26%.
The result for `N#Cc1cccc(CN2CCC(=O)N([C@H](CO)c3ccccc3)CC2)c1` reads 50.1% (active); that for `COc1cc2c(cc1OC)C1C(=O)c3cc(OS(C)(=O)=O)c(OC)cc3C1N(C)C2=O` (stereo not given), 3.14%.
With `COc1cccc(NC(=S)N(CCc2c(C)[nH]c3ccccc23)Cc2ccco2)c1` the figure was 7.39%.
For the compound `COc1ccc2oc(C(=O)NCc3ccco3)c(C)c2c1`, the inhibition was 19.2%.
With `CN(CCc1ccccc1)C(=O)c1cccc(NC(=O)Cc2cccc(NC(=O)C3CCCN(C(=O)CCc4ccccc4)C3)c2)c1` (stereo not given) the figure was 0.419%; with `CC(=O)Oc1ccc2c(c1)C(=O)c1ccccc1C2=O`, 53.6% (active); with `COc1ccc(/C=C2/CCCc3ccccc3C2=O)cc1`, 11.6%.
With `CC1CCCN(C(=O)Cn2c(=O)oc3cc(S(=O)(=O)N4CCCCC4C)ccc32)C1` (stereo not given) the figure was 0.0944%; with `Cc1cc(NC(=O)C(C)SCC(=O)Nc2cccc(S(=O)(=O)N3CCCCCC3)c2)no1` (stereo not given), -1.84%.

A word on the inhibition: it is the relative decrease from the control value, in per cent.

The values are drawn from PubChem BioAssay AID504441 (Broad Institute, 2011).
